An excerpt weighted towards active compounds, which were near 19% of everything screened.
DT40 TDP1 no CPT: qHTS for Inhibitors of human tyrosyl-DNA phosphodiesterase 1 (TDP1): qHTS in cells in absence of CPT | DT40 Tdp1-/- hTDP1 cells, no CPT, ATP luminescence, 48 h | 420,000 compounds, 15% hits | Potency, µM (top dose mostly 46.2 µM), without a hit: top-dose activity change, negative = growth inhibition, most hits filed as inhibitors; note: potency is the fitted concentration of half-maximal effect; % is set by controls: 0 for no effect and ±100 for the full control effect; nearly all actives have a fitted effect of over 55% in size
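Luminescent ATP content (CellTiter-Glo) served as the growth readout. Knockout chicken DT40 cells expressing human TDP1 were exposed to compounds without camptothecin for a minimum 48 hr at 37 °C.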
IL1B secr inh: blocks inflammasome-driven IL-1 beta release; AID 743279; 360,000 compounds, 4.7% hits; activity change, % at 57.5 µM; THP-1 LPS/ATP IL-1B secretion, AlphaLISA, 16 h; active compounds read low; in the data active = activity change below about -50%; inconclusive = mostly about -30% to -49%; note: % is set by controls: 0 for no effect and ±100 for the full control effect
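THP-1 cells pretreated 1 hr with compounds (up to 57.5 uM final), then stimulated with LPS (250 ng/mL final) plus ATP (1.25 mM final); secreted IL-1B measured by AlphaLISA after 16 hr, decreased signal indicating inhibition.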
HepG2 tox: kills HepG2 cells in TGF-b inhibitor counter-screen | HepG2 CAGA-GFP viability, ATP luminescence, 18 h | Potency, µM (titrated, usually from 46.1 µM), inactives show at the top dose activity change, negative = cytotoxicity, usual class: cytotoxic | 410,000 compounds, 0.76% hits; note: potency is the fitted concentration of half-maximal effect
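HepG2 CAGA-GFP cells (1000/well, DMEM with 1% FBS) received compound, then TGF-beta at 500 pg/mL final, and were incubated 18 hours at 37 degrees C. Viability was read by CellTiter-Glo luminescence. Media-only wells were set as complete cell-killing and DMSO as no toxicity.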
TGFb inhibitor: TGF-b pathway inhibition; HepG2 CAGA-GFP TGF-b/SMAD3 reporter, GFP fluorescence, 18 h; TGF-beta stimulated, 500 pg/mL final; Potency, µM (series often up to 46.1 µM), inactives show top-dose activity, negative = inhibition, usual class: inhibitors; 410,000 compounds, 1.2% hits; note: potency is the fitted concentration of half-maximal effect; % is set by controls: 0 for no effect and ±100 for the full control effect; nearly all actives have a fitted effect of over 65% in size
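HEPG2 CAGA-GFP, 1000 cells/well; 2 h settle, 37 C; cpd via pin tool; TGF-b 500 pg/mL final; 18 h, 37 C; GFP imaging ex488/em500-530; %Activity normalised to -TGF-b and +DMSO controls; CRC fit, curve class.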
DT40 TDP1 CPT: growth inhibition of DT40 Tdp1-/-;hTDP1 cells with camptothecin (screen for TDP1 inhibitors) | chicken DT40 Tdp1-/-;hTDP1 cells + 20 nM CPT, ATP luminescence, 48 h | Potency, µM (series often up to 46.2 µM), for the others: at the top dose activity change, negative = growth inhibition, actives largely listed as inhibitors | 420,000 compounds, 12% hits | AID 686979; note: potency is the fitted concentration of half-maximal effect; % is set by controls: 0 for no effect and ±100 for the full control effect; nearly all actives have a fitted effect of over 55% in size
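Chicken DT40 Tdp1-/- cells stably complemented with human TDP1 were seeded at 400 cells/well in medium containing 20 nM camptothecin, exposed to pin-transferred compounds, and grown at 37 °C for at least 48 hr. Viability was read as ATP luminescence.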
ASM inhibitor: blocks human secretory acid sphingomyelinase. AID 504937. Potency, µM (highest dose often 57.5 µM), for inactives: top-dose activity change, negative = inhibition, hits mostly inhibitors. P17405. placental ASM, HMU-PC fluorogenic substrate, 60 min. 340,000 compounds, 0.006% hits; note: potency is the fitted concentration of half-maximal effect
Target sequence (P17405 47-631 limits assumed): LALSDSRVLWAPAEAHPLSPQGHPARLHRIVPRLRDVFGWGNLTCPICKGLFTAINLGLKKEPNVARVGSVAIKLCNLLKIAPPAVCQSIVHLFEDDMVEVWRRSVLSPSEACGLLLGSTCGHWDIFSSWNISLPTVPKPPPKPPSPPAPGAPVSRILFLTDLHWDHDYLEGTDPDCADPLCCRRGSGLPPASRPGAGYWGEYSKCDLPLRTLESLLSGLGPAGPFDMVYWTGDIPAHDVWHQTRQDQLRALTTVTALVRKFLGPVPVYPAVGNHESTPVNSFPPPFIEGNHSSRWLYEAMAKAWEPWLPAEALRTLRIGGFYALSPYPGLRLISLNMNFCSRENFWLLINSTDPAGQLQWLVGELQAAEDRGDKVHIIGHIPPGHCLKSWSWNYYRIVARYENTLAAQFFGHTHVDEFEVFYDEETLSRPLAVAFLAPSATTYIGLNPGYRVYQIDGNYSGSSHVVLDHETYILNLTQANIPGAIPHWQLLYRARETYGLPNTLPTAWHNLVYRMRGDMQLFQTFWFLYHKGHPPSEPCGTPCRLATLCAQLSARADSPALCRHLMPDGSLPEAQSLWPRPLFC
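Fluorogenic HMU-PC substrate (9 uM final) is turned over by placental ASM in 60 min at 37 C after a 10 min compound preincubation. Reaction ended by alkaline stop (pH 10), with fluorescence read at 386/447 nm.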
An asterisk follows results filed as active; ? = inconclusive; nt = no result shown; ! = a repeat was not active; [ ] = remark or other dose. Unless noted, calls come from the whole dose curve; as a rule, active = well fitted curve in the direction sought with a large enough effect; inconclusive = small, poorly fitted or top-dose-only effect, or another doubt; inactive = no such curve, though single readings can be large; an effect the other way counts as inactive or inconclusive.

SMILES	DT40 TDP1 no CPT	IL1B secr inh	HepG2 tox	TGFb inhibitor	DT40 TDP1 CPT	ASM inhibitor
CCOc1ccccc1Nc1sc(C(=O)c2ccccc2)c(N)c1C(=O)NCCc1ccccc1	?	nt	-3%	-4%	?	nt
COc1ccc(CCNC(=S)Nc2cccc(C)c2)cc1	16µM*	1	-26%	-4%	?	2%
COc1cc2ncc(C(=O)c3ccc(C)cc3)c(N3CCCCC3)c2cc1OC	12µM*	nt	-11%	?	12µM*	nt
C#Cc1ccc([C@H]2C=C(C(=O)NC3CC3)O[C@@H](OCC)[C@@H]2CCCO)cc1	23µM*	-4	-9%	2%	?	7%
Cc1cccc(NC(=O)CSCC(=O)Nc2cccc3ncccc23)c1	-5%	7	-2%	9%	5%	1%
CCOC(=O)N(C)c1c(CC)nc2c(OCc3ccccc3C)cccn12	15µM*	11	-7%	2%	?	nt
COc1ccc(C(C)(O)c2nc(-c3ccc(N(C)C)cc3)cs2)cc1 (stereo not given)	16µM*	-10	-6%	1%	18µM*	nt
Cc1[nH]c2ccc(-c3n[nH]c(=S)n3Cc3ccccc3)cc2c1C	16µM*	-57*	-22%	-25%	23µM*	-7%
CCc1ccc(NC(=O)c2nnn(Cc3cccc(C(F)(F)F)c3)c2N)cc1	-24%	nt	3%	-9%	-19%	nt
COc1ccc([N+](=O)[O-])cc1NC(=O)C(C)OC(=O)c1ccccn1 (stereo not given)	-1%	1	-47%	-6%	6%	-3%
Cc1ccccc1N(CC(=O)NCc1ccco1)C(=O)CNS(=O)(=O)c1ccc(F)cc1	-14%	-13	-4%	-1%	7%	1%
CCc1nc2ccccc2nc1N1CCN(S(=O)(=O)c2c(C)cc(Cl)cc2C)CC1	-24%	78	-3%	-2%	-26%	17%
COc1ccc(/C=N/Nc2cc(C)nc(-n3nc(C)cc3C)n2)cc1	4.6µM*	-99*	-24%	0%	4.6µM*	-12%
CN(C)C(=O)CSc1nnc(Cc2ccccc2)n1CC1CCCO1 (stereo not given)	-18%	7	11%	29%	0%	4%
CNC(=O)c1cccc(NC(=O)c2cc(-c3ccccc3)nc3c2cnn3C(C)C)c1	?	?	-27%	?	?	-25%
Cc1nc(-c2ccc(S(=O)(=O)Nc3ccc(C)c(N(C)C)c3)cc2)co1	18µM*	nt	-23%	-4%	7.3µM*	nt
COC(=O)c1cccc(NC(=O)CCCN2C(=O)NC3(CCCC3)C2=O)c1	-10%	7	-3%	1%	-3%	2%
COc1ccc(CCNc2nc(SCc3ccccc3Cl)nc3ccccc23)cc1OC	4.6µM*	nt	-15%	-2%	8.2µM*	nt
O=C(NNC(=O)c1ccc(Cl)c(Cl)c1)c1ccncc1	-8%	0	4.5µM*	-28%	7%	5%
Cc1ccccc1-n1ccnc1SCC(=O)Nc1cccc(S(=O)(=O)NC2=NCCC2)c1	?	7	2%	6%	-11%	3%
N#Cc1ccc(C(=O)Nc2nnc(-c3ccco3)o2)cc1	6.5µM*	28	-54%	?	?	-2%
O=C(c1cnc(N2CCCCC2)c2ccccc12)N1CCN(c2ccccc2F)CC1	?	nt	-32%	?	16µM*	nt
CCC(C)[C@H](NC(=O)N1CC(=O)Nc2ccccc21)C(=O)N1CCC[C@H]1C(=O)O (stereo not given in full)	-7%	-10	-8%	2%	-10%	7%
CN(Cc1ccc(Cl)cc1Cl)C(=O)c1cc(=O)c2ccccc2o1	23µM*	-13	-15%	-20%	?	-12%
CCOC(=O)C1CN(S(=O)(=O)c2cccs2)c2ccc(CC(=O)OC)cc2O1 (stereo not given)	16%	-17	0%	0%	-1%	-3%
SMILES	DT40 TDP1 no CPT	IL1B secr inh	HepG2 tox	TGFb inhibitor	DT40 TDP1 CPT	ASM inhibitor
COc1ccc(-c2nc3c(c(=O)[nH]c(=O)n3Cc3ccccc3)n2CCO)cc1	-9%	51	-17%	-16%	2%	7%
Cc1c(C)c2c(OCC(=O)NCc3ccccn3)cc3c(c2oc1=O)CCC(C)(C)O3	16µM*	?	-28%	-6%	15µM*	43%
COc1ccc(C2Nc3cccc4cccc(c34)N2)cc1	?	29	-7%	2%	21µM*	-7%
CCOc1ccc(NC(=O)COc2ccc(C(=O)NCC3CCCO3)cc2OC)cc1 (stereo not given)	-13%	31	-3%	-17%	-4%	-4%
O=C1CCCc2cc(S(=O)(=O)N3CCCC(C(=O)Nc4ccc(F)c(Cl)c4)C3)ccc2N1 (stereo not given)	nt	nt	-37%	-13%	nt	nt
Cc1ccc(S(=O)(=O)c2[nH]c(-c3ccccc3)nc2SCCC(=O)O)cc1	1%	nt	3%	14%	4%	nt
Cc1ccc(C)c(S(=O)(=O)N2CCN(CC(=O)Nc3sccc3C#N)CC2)c1	18µM*	-2	-36%	?	16µM*	1%
COc1ccc(F)cc1S(=O)(=O)NCCc1csc(-c2ccc(Cl)cc2)n1	?	nt	-24%	13µM*	?	nt
CCS(=O)(=O)CCSc1nc(-c2ccc(Br)cc2)cc(-c2ccccc2)c1C#N	-14%	nt	-17%	-17%	-15%	nt
O=C(Nc1c(C(=O)N2CCOCC2)cnn1-c1ccccc1)c1cccc(F)c1	-24%	-6	7%	2%	-14%	-2%
COc1ccc(S(=O)(=O)Nc2cc(SCC(=O)O)c(O)c3ccccc23)cc1	5.2µM*	-59*	-107%	11µM*	3.3µM*	-29%
